{
  "source": "the OligoGym collection",
  "data": [
    {"molecular_target": "C17orf103", "test": "pooled miR-30 sensor sort-seq; sequence = guide strand", "conditions": "shRNA", "values": [
      {"sequence": "TACTTCTGGATGTACCAGCAGG", "sensor-assay potency score (higher = more potent)": -1.01},
      {"sequence": "TGTACCAGCAGGTGAGATGGGC", "sensor-assay potency score (higher = more potent)": -0.507},
      {"sequence": "TCATGACATCCGTTGAGCCGGA", "sensor-assay potency score (higher = more potent)": -0.377},
      {"sequence": "TAACTCTGAGTCTGTTCCCAGT", "sensor-assay potency score (higher = more potent)": -0.884},
      {"sequence": "TCATAGAGCAGGACGGCCCGGT", "sensor-assay potency score (higher = more potent)": -0.156}
    ]},
    {"molecular_target": "C17orf48", "test": "pooled miR-30 sensor sort-seq; sequence = guide strand", "conditions": "shRNA", "values": [
      {"sequence": "TAGTGTTAAGTTTAGAGTGTGT", "sensor-assay potency score (higher = more potent)": 0.18},
      {"sequence": "TATCTTCATACACTGCTCGTAT", "sensor-assay potency score (higher = more potent)": 0.128},
      {"sequence": "TTCAACATCATTTTGTCAGGAT", "sensor-assay potency score (higher = more potent)": 1.06},
      {"sequence": "TACACTGCTCGTATTTTGGAGA", "sensor-assay potency score (higher = more potent)": -0.905},
      {"sequence": "TTCTTGTAATTCATAATTCTAT", "sensor-assay potency score (higher = more potent)": -1},
      {"sequence": "ATCGATGATATCTCCAAGCTGA", "sensor-assay potency score (higher = more potent)": -0.464},
      {"sequence": "TGATCTTCTAGAAACTTAGTGT", "sensor-assay potency score (higher = more potent)": 0.0518},
      {"sequence": "ATCTTCTAGAAACTTAGTGTTA", "sensor-assay potency score (higher = more potent)": -1.09},
      {"sequence": "TATACTGTGCATTATATCCATC", "sensor-assay potency score (higher = more potent)": -0.953},
      {"sequence": "TATGTCTGTAGTATCGCCGCCT", "sensor-assay potency score (higher = more potent)": -0.223},
      {"sequence": "TTGAGGACTATTCAGTTCCGTA", "sensor-assay potency score (higher = more potent)": -1.1},
      {"sequence": "TTCAATAACTCCTTCTAGGTTG", "sensor-assay potency score (higher = more potent)": -0.121}
    ]}
  ]
}
